Holding throughout (experiment): NCI-60 one-dose screen, 48 h (100 = growth as untreated, 0 = no growth, -100 = all killed)
Assay [1] deals with SR leukemia. Conditions: 10 µM unless noted.
The subject of assay [2] is RPMI-8226 leukemia. As to conditions: 10 µM unless noted.
In assay [3] the test system is OVCAR-8 ovarian. As to conditions: 10 µM unless noted.
The subject of assay [4] is OVCAR-5 ovarian. Conditions: 10 µM unless noted.
Assay [5] concerns OVCAR-4 ovarian. As to conditions: 10 µM unless noted.
The test system of assay [6] is SK-OV-3 ovarian. Conditions: 10 µM unless noted.
Assay [7] concerns IGROV1 ovarian. Conditions: 10 µM unless noted.
Assay [8] has as its system OVCAR-3 ovarian. As to conditions: 10 µM unless noted.
The subject of assay [9] is HS 578T breast. Conditions: 10 µM.
Assay [10] has as its system NCI/ADR-RES ovarian. Conditions: 10 µM unless noted.
The test system of assay [11] is T-47D breast. Conditions: 10 µM unless noted.
The test system of assay [12] is BT-549 breast. As to conditions: 10 µM unless noted.
For assay [13], the system named is MDA-MB-435 melanoma. Conditions: 10 µM unless noted.
Assay [14] has as its system MCF7 breast. Conditions: 10 µM unless noted.
Assay [15] concerns HCT-116 colon. Conditions: 10 µM unless noted.
Assay [16] concerns HCC-2998 colon. Conditions: 10 µM unless noted.
The subject of assay [17] is SW-620 colon. As to conditions: 10 µM unless noted.
Assay [18] has as its system KM12 colon. As to conditions: 10 µM unless noted.

This is part of a sample that, as a whole, favours compounds with a hit. Of some 83,000 tested, about 20% had one in any assay.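 96-well plates, one dose, 48 hours. Percent growth reported; active if below 10.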 Unmarked numbers belong to inactive results. Active and inactive are the calls of the source.

As to `Clc1ccc(Nc2ncnc3c2sc2ncccc23)cc1`, the growth is 10.4% in assay [1]; 38.2% in assay [2]; 12.2% in [3]; 58.2% in [4]; 85.4% in assay [5]; 28.6% in assay [6]. Also, the growth was 66.2% in [7]; 56.6% in assay [8]; 86.8% in assay [9]; 19.1% in [10]; 33.5% in assay [11]; 49.1% in [12]. In addition, the growth is 36.2% in assay [13], 19.5% in assay [14], 28% in [15] and 61.9% in assay [16].
As for `CCN1CCN(Cc2ccc(NC(=O)c3nc4ccc5[nH]ncc5c4c4c3CCCC4)cc2C(F)(F)F)CC1`, the growth in assay [1] was -29.2% (active); in assay [2] it was -24.6% (active); in assay [3], -59.3% (active); in [4], 48.9%; in [5] it was 22.6%; in assay [6], 91.7%. Also, the growth in assay [7] was -47.6% (active); in assay [8] it was -70.5% (active); in assay [9] it was 84.8%; in assay [10], 18.8%; in assay [11] it was -69.3% (active); in [12], 79.6%. The growth in assay [13] is -87.9% (active); in [17], -58.3% (active); in assay [15], -77.9% (active); in assay [16] it was -58.1% (active); in assay [18] it was 4.08% (active).
Take `Cc1cc(C)c2c(n1)sc1c(Nc3ccc(Cl)cc3Cl)ncnc12`: the growth in assay [1] is 4.08% (active); in assay [2] it was 28.4%; in [3], 3.79% (active); in assay [4] it was 57.5%; in assay [5], 68%; in assay [6], 22.2%. Also, the growth was 69.5% in [7]; 57.3% in assay [8]; 90.7% in assay [9]; 17.9% in assay [10]; 36.8% in assay [11]; 44% in [12]. The growth in assay [13] is 36%; in [17], 44.6%; in assay [15] it was 24.9%; in [16], 58.6%; in assay [18] it was 49.8%.
For `COCCCNCC(=O)Nc1c(C)cccc1C`, the growth in assay [1] was 100%; in assay [2], 108%; in [3], 107%; in assay [4], 104%; in assay [5], 111%; in [6], 112%. Also, the growth in assay [7] is 140%; in assay [8] it was 122%; in assay [9], 124%; in assay [10], 105%; in assay [11], 103%; in [12], 104%. Moreover, the growth in assay [13] is 112%; in assay [17] it was 114%; in [15], 110%; in [16], 122%; in assay [18], 109%.
For `COc1c(-c2cc(-c3ccc(C)o3)[nH]c(=O)n2)c(O)cc2occc12`, the growth in [1] is 27.1%; in [2], 74.8%; in assay [3] it was 73%; in assay [4] it was 99%; in assay [5] it was 72.4%; in [6], 81.8%. Also, the growth is 58.4% in assay [7]; 32.9% in assay [8]; 54.5% in assay [9]; 29.7% in assay [10]; 45.5% in [11]; 54% in [12]. Besides, the growth is -38.6% (active) in [13]; 22.3% in assay [17]; 28.1% in assay [14]; 92.1% in assay [16]; 36.1% in [18].
For the molecule `Cc1cc(C)cc(NC(=O)Cn2nncc2CN2C(=O)CSC2=O)c1`, the growth was 118% in assay [1]; 110% in assay [2]; 101% in assay [3]; 110% in assay [4]; 106% in assay [5]; 92.5% in [6]. The growth in assay [7] was 110%; in assay [8], 110%; in assay [9], 89.5%; in assay [10] it was 96.3%; in assay [11] it was 99.9%; in assay [12], 101%. Also, the growth in [13] was 103%; in assay [17] it was 99.7%; in [15], 107%; in assay [16], 108%; in [18], 110%.
On to `COc1cccc2nc(Nc3cccc(NC(=O)c4cc(N5CCOCC5)cc(C(F)(F)F)c4)c3)ccc12`, for which the growth was 74.4% in assay [1]; 31.9% in assay [2]; 52.2% in assay [3]; 97.5% in assay [4]; 61.9% in assay [5]; 88.9% in assay [6]. Further, the growth in [7] was 40.4%; in assay [8] it was 78%; in [9], 67%; in assay [10] it was 59.7%; in assay [11] it was 42.4%; in [12] it was 78.6%. For the same molecule, the growth in assay [13] was 55.3%; in assay [17], 95.8%; in [14], 45.2%; in [16] it was 76.9%; in [18] it was 52.3%.
Turning to `CC1=C(O)C(=O)C(c2c(C)cc(C)c(Br)c2C)=C(O)C1=O`, the growth in assay [1] is 48.9%; in assay [2], 36.7%; in assay [3], 68.4%; in assay [4], 70.1%; in assay [5], 45.6%; in assay [6], 88.3%. Further, the growth in assay [7] is 46.3%; in assay [8], 54.2%; in assay [9], 76.4%; in assay [10] it was 73.4%; in [11], 83.3%; in assay [12], 73.1%. Further, the growth in [13] is 73.2%; in assay [17] it was 85.5%; in [14], 56.5%; in assay [15], 54.4%; in [18] it was 67.7%.
For the molecule `CN1CCN(Cc2ccc(NC(=O)c3cccc(C#Cc4cnc(N)c5ncccc45)c3F)cc2C(F)(F)F)CC1`, the growth is -3.15% (active) in assay [1]; -9.88% (active) in [2]; -49.3% (active) in assay [3]; -5.62% (active) in [4]; 49.6% in [5]; 22.3% in [6]. In addition, the growth in [7] was 24.5%; in assay [8], 73.2%; in [9] it was 18%; in assay [10], 61.3%; in [11], 79.9%; in [12], 62%. Further, the growth was -82.7% (active) in [13], -49.9% (active) in [17], 67.3% in assay [16] and 1.2% (active) in [18].

Values taken from PubChem BioAssay (NCI).
